Among the data in PubChem BioAssay (NCATS) are Potency values, retold here.

The structures appear in SMILES notation. Results filed as inconclusive are left out. The source made the active and inactive calls. The call rests on the fitted dose curve; in most records, active means well fitted inhibition curve with a large enough effect; inconclusive means small, poorly fitted or top-dose-only effect; inactive means flat fitted curve, though single readings scatter.

Common to all, as to assay: qHTS profiling for inhibitors of Plasmodium falciparum proliferation (AID 504749); further: nearly all actives have a fitted effect of over 60% in size
Common to all, as to conditions: P. falciparum in erythrocytes, SYBR Green DNA, 72 h; series mostly up to 28.7 µM

For one test, the system named is DFO2036. A digest of the protocol: (§1)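 SYBR Green fluorescence of parasite DNA, read after lysis and overnight dark incubation, measured growth over 72 h in erythrocyte culture at 0.3% parasitemia and 2.5% hematocrit. Data normalised to DMSO and 0.29 uM artemisinin, with plate-drift correction.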
The subject of the next test is DIV14. A digest of the protocol: as §1
A further test concerns DIV17. A digest of the protocol: as §1
In another test the test system is DIV30. Summed up: as §1
Another test deals with Dd2. Summed up:
as §1

The next test has as its system ECU. Summed up: as §1
The next test concerns FAB9. A digest of the protocol: as §1
For a further test, the system named is GB4. Summed up: as §1
A further test deals with HB3. A digest of the protocol:
as §1

A further test relates to ICS. A digest of the protocol:
as §1

Another test concerns JCK. A digest of the protocol:
as §1

The next test relates to N140. Summed up: as §1
The next test concerns P93_24. Summed up:
as §1

The next test has as its system P94_40. A digest of the protocol: as §1
Another test relates to PAD. Summed up: as §1
The test system of a further test is PC15. Summed up:
as §1

A further test relates to PC26. A digest of the protocol: as §1
A further test has as its system PC49. Summed up: as §1
The subject of a further test is SC27B. A digest of the protocol: as §1
In the next test the test system is TAB109. A digest of the protocol:
as §1
Potency means the concentration at half of the fitted maximal effect.

Regarding `O=C(NC(Cc1cc(=O)[nH]c2ccccc12)C(=O)O)c1ccc(Cl)cc1` (stereo not given), the Potency entry in the test on DFO2036, in the test on DIV14, in the test on DIV17, in the test with DIV30, with Dd2 and with ECU was “inactive” throughout. Further, the Potency entry in the test with FAB9, in the test with GB4, in the test with HB3, in the test on ICS, with JCK and in the test on N140 was “inactive” in each case. The Potency entry in the test with P93_24, with P94_40, in the test on PAD, in the test on PC15, in the test on PC26 and with PC49 was “inactive” throughout. The Potency result in the test on SC27B and in the test with TAB109 was “inactive” in each case.
Consider `Cc1ncc([N+](=O)[O-])n1CC(C)O` (stereo not given), for which the Potency entry with DFO2036, in the test on DIV14, in the test on DIV17, with DIV30, in the test with Dd2 and with ECU was “inactive” in each case. In addition, the Potency entry with FAB9, in the test on GB4, in the test on HB3, in the test with ICS, with JCK and in the test on N140 was “inactive” in each case. For the same compound, the Potency result with P93_24, in the test on P94_40, with PAD, in the test on PC15, in the test on PC26 and with PC49 was “inactive” each time. In addition, the Potency result in the test on SC27B and with TAB109 was “inactive” in each case.
For the compound `CCOc1cc(CC(=O)N[C@@H](CC(C)C)c2ccccc2N2CCCCC2)ccc1C(=O)O`, the Potency result in the test with DFO2036, in the test on DIV14, in the test with DIV17, with DIV30, in the test with Dd2 and in the test with ECU was “inactive” each time. The Potency entry in the test on FAB9, in the test on GB4, with HB3, with ICS, with JCK and in the test with N140 was “inactive” in each case. In addition, the Potency result in the test with P93_24, in the test with P94_40, in the test with PAD, in the test with PC15, in the test on PC26 and with PC49 was “inactive” each time. Moreover, the Potency result in the test on SC27B and in the test on TAB109 was “inactive” each time.
Turning to `C[C@H](Cn1cnc2c(N)ncnc21)OCP(=O)(O)O`, the Potency result with DFO2036, with DIV14, in the test on DIV17, in the test on DIV30, in the test on Dd2 and with ECU was “inactive” throughout. For the same compound, the Potency entry in the test on FAB9, in the test on GB4, in the test with HB3, with ICS, in the test with JCK and with N140 was “inactive” each time. Further, the Potency result in the test with P93_24, in the test with P94_40, in the test with PAD, in the test on PC15, in the test with PC26 and with PC49 was “inactive” throughout. Moreover, the Potency result in the test with SC27B and with TAB109 was “inactive” throughout.
As for `Cc1cc(=O)c2c(O)c3c(O)cc(=O)c4c3c3c(cc(O)c1c23)C(C)(C)C=4O`, the Potency in the test on DFO2036 was 1120 nM (active); with DIV14, 2390 nM (active); in the test on DIV17 it was 2690 nM (active); with Dd2 it was 1260 nM (active); in the test on ECU, 2000 nM (active); with GB4 it was 2130 nM (active). Besides, the Potency is 2000 nM (active) with HB3; 355 nM (active) in the test with ICS; 1000 nM (active) with N140; 2240 nM (active) in the test on P93_24; 2000 nM (active) with P94_40; 2510 nM (active) in the test on PAD. Further, the Potency in the test on PC15 was 3980 nM (active); with PC49, 7940 nM (active); in the test on SC27B it was 1580 nM (active); in the test with TAB109, 2240 nM (active). Also, the Potency entry in the test with FAB9 is “inactive”.
As to `CC(C)c1ccc2oc3nc(N)c(C(=O)O)cc3c(=O)c2c1`, the Potency result in the test on DFO2036, in the test on DIV14, in the test with DIV17, in the test with DIV30, in the test on Dd2 and in the test with FAB9 was “inactive” each time. Further, the Potency result in the test with GB4, in the test on HB3, with ICS, with JCK, in the test on N140 and in the test with P93_24 was “inactive” in each case. In addition, the Potency result in the test on P94_40, in the test on PC15, with PC26, with PC49 and in the test with TAB109 was “inactive” each time.
On to `c1ccc2[nH]c(-c3cscn3)nc2c1`, for which the Potency result in the test with DFO2036, with DIV14, in the test on DIV17, in the test with DIV30, in the test with Dd2 and in the test with ECU was “inactive” throughout. For the same compound, the Potency result with FAB9, with GB4, in the test on HB3, in the test with ICS, with JCK and in the test with N140 was “inactive” each time. Also, the Potency result in the test on P93_24, in the test on P94_40, in the test with PAD, in the test with PC15, with PC49 and in the test on SC27B was “inactive” throughout. In addition, in the test with TAB109, the Potency entry is “inactive”.
Regarding `Nc1ccn([C@@H]2O[C@H](CO)[C@@H](O)C2O)c(=O)n1` (stereo not given in full), the Potency entry with DFO2036, in the test with DIV14, in the test with DIV17, with Dd2, in the test with ECU and in the test with FAB9 was “inactive” in each case. The Potency entry in the test with GB4, with HB3, in the test with ICS, with JCK, in the test on N140 and with P93_24 was “inactive” in each case. The Potency entry in the test on P94_40, in the test on PAD, with PC15, with PC49, in the test on SC27B and in the test on TAB109 was “inactive” throughout.
With `O=C(O)c1cccc(-c2noc(-c3ccccc3F)n2)c1`, the Potency entry with DFO2036, in the test with DIV14, with DIV17, in the test on DIV30, with Dd2 and in the test on ECU was “inactive” in each case. The Potency entry in the test with FAB9, with GB4, in the test on HB3, in the test on ICS, in the test on JCK and in the test on N140 was “inactive” each time. Moreover, the Potency entry with P93_24, in the test with P94_40, with PAD, in the test on PC15, with PC26 and with PC49 was “inactive” each time. The Potency entry with SC27B and in the test with TAB109 was “inactive” in each case.
For `CN(C)C(=O)COC(=O)Cc1ccc(OC(=O)c2ccc(N=C(N)N)cc2)cc1`, the Potency result in the test on DFO2036, in the test with DIV14, in the test on DIV17, in the test with DIV30, in the test on ECU and with FAB9 was “inactive” throughout. The Potency result in the test with GB4, in the test with HB3, with ICS, with JCK, in the test with N140 and in the test with P93_24 was “inactive” throughout. Also, the Potency result with P94_40, with PAD, with PC15, with PC26, with PC49 and in the test on SC27B was “inactive” throughout. The Potency result with TAB109 is “inactive”.
For the compound `Cn1c(NCCN(CCO)CCCc2ccc([N+](=O)[O-])cc2)cc(=O)n(C)c1=O`, the Potency result in the test on DFO2036, with DIV14, in the test on DIV17, in the test with DIV30, in the test with Dd2 and in the test on ECU was “inactive” each time. The Potency result in the test with FAB9, with GB4, in the test with HB3, in the test with ICS, in the test with JCK and with N140 was “inactive” each time. Also, the Potency entry in the test on P93_24, in the test on P94_40, in the test with PAD, with PC15, in the test with PC26 and in the test on PC49 was “inactive” throughout. For the same compound, the Potency entry in the test with SC27B and in the test on TAB109 was “inactive” throughout.
Regarding `N=C(N=C(N)N)N1CCOCC1`, the Potency result with DFO2036, with DIV14, in the test with DIV17, in the test on DIV30, with Dd2 and with ECU was “inactive” each time. In addition, the Potency result in the test on FAB9, in the test with GB4, in the test on HB3, with ICS, in the test on JCK and with N140 was “inactive” in each case. The Potency result in the test on P93_24, with P94_40, with PAD, in the test with PC15, in the test on PC26 and in the test on PC49 was “inactive” in each case. Moreover, the Potency result in the test with SC27B and in the test on TAB109 was “inactive” throughout.
